The record followed here is PubChem BioAssay AID463190 (Sanford-Burnham Center for Chemical Genomics, 2010).

The campaign covered roughly 330,000 compounds. About 7,300 (2.2%) were called active. The sample as a whole holds a higher share of actives than the screen did. Values without a mark were called inactive.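 Rule for the calls: active = inhibition of at least 40%; inactive = the rest.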

The assay is described as follows: growth inhibition of tim10-1 ts yeast – luminescence, uHTS, primary screen (AID 463190).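 Note: mutant grown at 25 °C; 0% = DMSO wells with yeast and 100% = wells holding no yeast.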 Conditions: S. cerevisiae tim10-1 ts strain growth, BacTiter-Glo, 24 h; at 20 µM; active compounds read high.
With `CC(=O)Oc1ccc(C(=O)Nc2nccs2)cc1`, the inhibition (usually the drop in the measured response relative to a control, in per cent) was 8.42%.

Take `CN(CC(=O)O)C(=O)c1ccccc1`: the inhibition was -0.243%.

As for `Cc1cc([N+](=O)[O-])c(-c2ccc(/C=N/n3cnnc3)o2)cc1Cl`, the inhibition was 16.2%.

In the case of `Cc1ccc(N=Cc2c(O)n(-c3nccs3)c(=O)c3ccccc23)c(C)c1`, the inhibition is 9.76%.

For the compound `N/C(=N\OC(=O)CCC1CCCCC1)c1ccccn1`, the inhibition was 47.6% (active).

Regarding `CCOc1ccccc1-n1c(SCC(=O)NCc2ccco2)nnc1-c1ccncc1`, the inhibition was 8.51%.

Consider `COc1ccc(N2CCN(Cc3ccc(Br)s3)CC2)cc1`, for which the inhibition was 19.9%.

Turning to `CCN(CC)CCN(C(=O)c1cc(Cl)sc1Cl)c1nc2cc3c(cc2s1)OCO3`, the inhibition was 36.6%.

As for `C#CCCCc1nc2ccccc2c(=O)n1N`, the inhibition is 6.38%.

For the compound `CN1CCN(c2cc(=O)n(-c3ccc(Cl)cc3)c(=O)[nH]2)CC1`, the inhibition is -20.5%.

As to `C[C@@H](NC(=O)[C@@H]1Cc2ccccc2CN1)C(=O)NC1CCCC1`, the inhibition is 5.23%.

Consider `CSc1cc(C)n(-c2ccccc2C)c(=S)c1C(C)=O`, for which the inhibition was -13.6%.

Turning to `CN(C)c1ccc(C(CNC(=O)c2ccc(F)cc2)c2c[nH]c3ccccc23)cc1` (configuration not stated), the inhibition is 37.2%.

For the compound `CC(=O)O[C@H]1c2ccccc2-c2ccccc2[C@@H]1OC(C)=O`, the inhibition was 4.4%.

In the case of `CCOc1ccccc1/C=c1\sc2nc(-c3ccco3)nn2c1=O`, the inhibition was 54.3% (active).

Regarding `CCCc1cc(=O)[nH]c(SCC(=O)Nc2sc3c(c2C#N)CCCC3)n1`, the inhibition was 6.17%.

In the case of `Cc1ccc(CC(=O)Nc2ccc(S(=O)(=O)N3CCOCC3)cc2)cc1C`, the inhibition is 19%.

Consider `C=CCNC(=S)NNC(=O)COc1c(Cl)cc(Cl)cc1Cl`, for which the inhibition is 37.3%.

With `CC(Oc1cccc(NC(=O)c2cccs2)c1)C(=O)c1ccccc1` (configuration not stated), the inhibition was 27.6%.

`O=C(CCCN=C1NS(=O)(=O)c2ccccc21)OCC(=O)c1ccc(F)c(F)c1`: the inhibition was 11.8%.

As to `Nc1cc(OC(=O)c2ccccc2Br)nn1S(=O)(=O)c1ccccc1`, the inhibition was 57.5% (active).

For the compound `CC(=O)c1cc(CN2CCC(n3nccc3NC(=O)c3ccccc3Cl)CC2)cs1`, the inhibition was -3.89%.

Consider `N#Cc1ccc(CSc2ncccn2)cc1`, for which the inhibition is -2.68%.

With `COCc1cc(=O)[nH]c(-c2ccc(C(F)(F)F)cc2)n1`, the inhibition was -4.56%.

Regarding `CC(C)(C)Cc1nnc(NC(=O)c2cc(-c3ccccc3)nc3ccccc23)s1`, the inhibition is 23.3%.

Take `CCC(C(=O)NC1CCCC1)N(C(=O)Cn1nnc(-c2ccc(C)o2)n1)c1ccc(OC)c(OC)c1` (configuration not stated): the inhibition is 18.2%.

Turning to `CCc1nccn1S(=O)(=O)c1cccc([N+](=O)[O-])c1`, the inhibition is -8.99%.

`N#CCc1ccc(OC(=O)c2cccnc2)cc1`: the inhibition is 19.6%.

As to `CCCCCCC(=O)Nc1nc(C)c(-c2csc(Nc3cccc(OC)c3)n2)s1`, the inhibition was 14.8%.

As for `Cc1cc(OCCCC(=O)NCCN2C(=O)S/C(=C\c3cccnc3)C2=O)ccc1Cl`, the inhibition is 19.9%.

On to `Cc1ccc(S(=O)(=O)NC(C(=O)N2CCOCCOCCOCCOCC2)c2ccccc2)cc1` (configuration not stated), for which the inhibition is 40.5% (active).

As to `C=CCNC(=O)COC(=O)c1ccccc1C(=O)N(C)C1CCCCC1`, the inhibition is 16.1%.

`Fc1cccc(Cl)c1CSc1ccc(-c2ccco2)nn1`: the inhibition is 45.4% (active).

For `CCCC(C)C(=O)NCc1ccncc1` (configuration not stated), the inhibition was 27.9%.

With `Cc1ccc(OS(=O)(=O)c2ccc(-c3csc(C)n3)s2)c(C)c1`, the inhibition was 10.6%.

With `O=C(COC(=O)c1cccc(Cl)c1)NC1CCCCCCC1`, the inhibition is 8.83%.

Regarding `COc1ccc(NC(=O)c2ccc(C#CC(C)(C)O)cc2)cc1`, the inhibition was 9.08%.

`CCOc1cc(C(=O)Nc2ncccn2)cc(OCC)c1OCC`: the inhibition was 8.23%.

In the case of `CCCCCCCCn1c2c(c(=N)c3c1CCC3)CCCC2`, the inhibition was 49.1% (active).

Take `COc1cc(SC)ccc1C(=O)NCCOc1ccccc1Cl`: the inhibition is 20%.

Regarding `CN(C)N1C(N)=C(C#N)C(c2ccc(Br)cc2)C2=C1CCCC2=O` (configuration not stated), the inhibition was 43.6% (active).

Consider `Cc1ccc(C(C[N+](=O)[O-])c2c(C)cc3ccccn23)cc1` (configuration not stated), for which the inhibition was 41.6% (active).

Turning to `O=C(Cc1ccc(Cl)c(Cl)c1)Nc1ccc(SC(F)F)cc1`, the inhibition is 43.5% (active).

`COCCN(Cc1ccccc1)C(=O)Cc1ccc(S(=O)(=O)N2CCOCC2)s1`: the inhibition is 18.8%.

Consider `COc1ccc2nc(N3CCN(C(=O)c4ccc([N+](=O)[O-])o4)CC3)sc2c1`, for which the inhibition was 42.2% (active).

`CCOC(=O)c1c(CN(C)C)n(-c2ccccc2)c2cc(Br)c(O)cc12`: the inhibition is 10.1%.

As for `CCc1cccc(C)c1NC(=O)COC(=O)CC1CCCC1`, the inhibition is 2.51%.

For the compound `CCCCC[C@H]1CN(C2CCCCC2)C(=O)[C@@H]1CC(=O)NCc1ccc(OC)cc1`, the inhibition is 17.9%.

Turning to `CC(C)Oc1ccc(Cc2n[nH]c(=S)n2Cc2ccccc2)cc1Cl`, the inhibition is -6.21%.

With `COC(=O)C(C)NC(=O)COc1ccc2ccccc2c1` (configuration not stated), the inhibition is 8.45%.

Turning to `Cc1cc(NC(=O)CCS(=O)(=O)c2ccc(F)cc2)no1`, the inhibition is -5.29%.

On to `Cc1ccc(/C=C/C(=O)O)cc1S(=O)(=O)N1CCC(Cc2ccccc2)CC1`, for which the inhibition is -0.486%.

In the case of `COc1cc(/C=C/C2=CC(C)(C)NC(=S)N2)cc(OC)c1OC`, the inhibition was 16.4%.

For `CCOC(=O)C(=CNc1cccc(C)n1)C(=O)OCC`, the inhibition is -6.8%.

`OCCC1CN(Cc2ccccc2-c2ccco2)CCN1Cc1ccsc1` (configuration not stated): the inhibition is 17.5%.

Turning to `C=CCNC(=O)CC12CC3CC(C1)CC(CC(=O)NCC=C)(C3)C2`, the inhibition is 9.8%.

With `O=C(Nc1ccncc1)c1ccc(Cl)c([N+](=O)[O-])c1`, the inhibition is -50.2%.

On to `O=C(COC(=O)CCOc1ccccc1)Nc1cc(S(=O)(=O)N2CCCCC2)ccc1Cl`, for which the inhibition is 46.3% (active).

For `Cc1cc(C)nc(SCC(=O)c2ccc(Cl)cc2)n1`, the inhibition is 7.83%.

For the compound `COc1ccc(CCNC(=O)C2CCCN(S(=O)(=O)c3ccc(OC)cc3)C2)cc1` (configuration not stated), the inhibition is 1.05%.

Regarding `OC1CN=C2Sc3ccccc3N2C1` (configuration not stated), the inhibition was 10.5%.

Consider `C/C(=N\NC(=S)NCc1ccccc1)C1CCCCC1`, for which the inhibition is 42.6% (active).

Regarding `Oc1c(CN2CCN(c3ccc(F)cc3)CC2)cc(Cl)c2cccnc12`, the inhibition was 45.3% (active).

As for `Cc1cccc(C2=N/C(=C/c3cccs3)C(=O)O2)c1`, the inhibition is 31.5%.

On to `COc1cc(SC)ccc1C(=O)NNC(=O)C1COc2ccccc2O1` (configuration not stated), for which the inhibition was 5.41%.

Regarding `COc1ccc(NC(=O)CN(C)C(=O)CNC(=O)C2CCCCC2)cc1`, the inhibition was 3.37%.

Turning to `COc1ccc(CCNc2nc(C)cc(C)n2)cc1OC`, the inhibition is -4.02%.

On to `O=C1CSC(=S)N1c1ccc(Cl)c(Cl)c1`, for which the inhibition is 42% (active).

`Cc1nc(NC(=O)C2CCCCC2)sc1C`: the inhibition is 25.4%.

With `Cc1cccc(C)c1NC(=O)CN(C)C(=O)CCC(=O)c1ccccc1`, the inhibition was 9.26%.

With `CCN(CC)Cc1csc2ccc(Br)cc12`, the inhibition is 7.29%.

Turning to `CCN1CCN(C(c2cccnc2)c2cc(Cl)c3cccnc3c2O)CC1` (configuration not stated), the inhibition is 50.7% (active).

Consider `Cc1nc(-c2ccccc2)sc1C(=O)/C=C/N(C)C`, for which the inhibition is 5.62%.

With `N#Cc1ccc(CSc2nnc(-c3ccccn3)n2-c2ccc(Cl)cc2)cc1`, the inhibition is 40% (active).

For the compound `Cc1ccc(C(=O)COc2cccc(NC(=O)c3ccco3)c2)cc1`, the inhibition was 40.3% (active).

In the case of `S=c1ccc2ccccc2[nH]1`, the inhibition was 8.36%.

As for `Cc1ccc(N/C(N)=N/c2nc(C(F)(F)F)cc(C(F)(F)F)n2)cc1`, the inhibition was 14.4%.

For the compound `CN(C)C(=O)c1ccc(NC(=O)c2ccccc2-c2ccccc2)cc1`, the inhibition is 3.15%.

As to `CSc1nnc2ccc(-c3ccc(C)cc3)nn12`, the inhibition is 45.7% (active).

For `CCCOc1cccc(C(=O)NCCCNC(=O)c2cccnc2)c1`, the inhibition was -5.09%.

`C/C(=N\Nc1ccc([N+](=O)[O-])cc1)c1ccc(-n2nncc2C(C)(C)C)cc1`: the inhibition is -1.51%.

`COc1ccc(CCNc2nc3ccc(C)cc3n3cnnc23)cc1OC`: the inhibition was 2.87%.

Consider `COc1ccccc1Nc1nc(N)nc(CSC(=S)N2CCOCC2)n1`, for which the inhibition was 23.3%.

On to `O=C(NCc1ccncc1)c1ccc(NS(=O)(=O)c2cccc([N+](=O)[O-])c2)cc1`, for which the inhibition was -9.55%.

With `O=C(Nc1ccon1)c1nc[nH]c1C(=O)NCc1ccccc1`, the inhibition is 7.98%.

Regarding `Cc1onc(-c2ccccc2Cl)c1C(=O)OCC(=O)c1ccccc1`, the inhibition was 11.7%.

For the compound `CCOC(=O)c1nnn(-c2nonc2-n2cccc2)c1CN1CCOCC1`, the inhibition was 23.2%.

Consider `O=C(Nc1cccc(Cl)c1)C1CCCN(c2cnccn2)C1` (configuration not stated), for which the inhibition was -8.48%.

As for `O=C(Nc1cccc(F)c1)NC1CCCc2ccccc21` (configuration not stated), the inhibition was 30.5%.

As to `O=C(CCn1nnnc1CN1CCOCC1)N1CCC(c2ccccc2Cl)C1` (configuration not stated), the inhibition was 15.3%.

Take `CCOC(=O)C1CCN(CCC(=O)Nc2cccc(C)c2)CC1`: the inhibition is 11.5%.

Consider `COc1ccc(NC(=O)CNC(=O)Cc2ccccc2)cc1OC`, for which the inhibition was -6.35%.
